# ± gives the standard deviation of the averaged measurements. Whole data set: some 25,000 sequences, median “ln(normalized median fluorescence intensity)” near 8.9, cut for the highest 2% near 10. Only a selection was taken, and the highest values are over-represented in it overall.
# System: PfAP2-LT AP2 domain (GST-tagged)
# Test: gcPBM binding intensity (ln(normalized median fluorescence intensity)); higher = stronger DNA binding
# How it was run: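 Alexa488 anti-GST antibody, scanned at 488 nm, detected GST-tagged P. falciparum DNA-binding domains that had been expressed in E. coli and incubated for 1 h on an Agilent 4 × 180k array. The array carried primer-extended double-stranded 36-bp intergenic genomic probes and negative controls. Binding intensity is the highest Masliner-normalised natural-log median intensity across replicate spots of either orientation of each probe.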
row,Sequence,gcPBM binding intensity (ln)
1,TTTTCTATATAGTGTTGTACATTATTGTGTAAAAAT [XGTACX_site3223],8.7 ± 0.46
2,ATAAATAAAAAACACACACACACACCCAAAAAAAAA [CACACA_site2624],9.88 ± 0.3
3,TTTTTTATATATGTGTGTGTGTGTGTGTCAAGTTTA [GTGCAC_negctrl_site460],10.3 ± 0.24
4,ATTTATATGTAGATGTGTACTTAATTGTAATGTGTT [XGTACX_site6422],8.95 ± 0.45
5,TGAACAACTATTACTGCACACATTCTTACACTATAT [CACACA_site4533],9.41 ± 0.45
6,TATTAATTTATATCAACACACAAAATCAATATACTT [CACACA_site1757],8.7 ± 0.42
7,AAAAAAAAAAAAAACACACACACACGCAAATACATA [CACACA_site6474],10.3 ± 0.27
8,GATGATACAAAGTAATGTACATAAATACACATATTG [XGTACX_site3177],9.03 ± 0.44
9,TCGTAAACATATTGAAAAATATAAAAAGGGGTAATA [CACACA_negctrl_site619],8.71 ± 0.56
10,AACAAACACAGACACACACACACACTAATATGATTA [CACACA_site8770],10.2 ± 0.45
11,AAGGATCACAGACAAACACACATATATATATATATA [CACACA_site4469],10.1 ± 0.16
12,TTAGGTTATAAATACACACACAAAAGAAAAAAAAAA [CACACA_site5625],9.23 ± 0.55
13,ATAAAAAGGAGACACACACACACACGCATATTTATA [CACACA_site6551],10.3 ± 0.26
14,ATTAAACATACATATACACACACACCCACCCACCCA [CACACA_site8057],10.22 ± 0.071
15,ATAATTTGTGGACACACACACACACCGACATATATA [CACACA_site8718],9.97 ± 0.33
16,CAACATATATTAATATGTACATATATATAGATATAT [XGTACX_site4107],8.81 ± 0.44
17,ATACAACATATATATACACACATATAATAATAATAA [CACACA_site3367],9.26 ± 0.38
18,ATAATATATTTATGTTGTACAAGGAAAATTTTGAAA [XGTACX_site3472],8.76 ± 0.42
19,TTATATTATGGACACACACACAAAAAAAAAAAAAAA [CACACA_site7744],9.32 ± 0.51
20,TATATTATAAATTAATGTACGTAATTTTTTTTTTTT [XGTACX_site2500],8.38 ± 0.48
21,TCATAGTAGAAACACACACACACACCCATATATATA [CACACA_site1737],10.1 ± 0.23
22,AATAGAATAATCCTTACACACACACCCACACGAATA [CACACA_site8053],9.87 ± 0.16
23,CACGCGCACGAACACACACACACACGCATATAAATA [CACACA_site7103],9.86 ± 0.33

row,Sequence,gcPBM binding intensity (ln)
1,TTCTTTTTTCAACACACACACACAAGAAAATATATA [CACACA_site9019],9.51 ± 0.16
2,CACAGACACCCATACACACACATACCCATATATATA [CACACA_site5023],9.56 ± 0.34
3,AAAAAAAAAAAACACACACACACATACACATACATA [CACACA_site2858],10.1 ± 0.22
4,TATGAAAAAAAAAAAAAAAAAAAAAAAAAAAAAAAA [XGTACX_negctrl_site587],8.02 ± 0.15
5,CAATGTTGTACATACACACACACAAAAAAAAAATAA [CACACA_site2407],9.6 ± 0.45
6,AACAGAATAATACTAAATGAACGATTTCTCTTTATG [GTGCAC_negctrl_site376],8.6 ± 0.51
7,GTTCATCACATATACACATGCATATTCTAATATGTA [TGCATGCA_site809],8.95 ± 0.41
8,ATTTGGCATAAACACACACACACACCCACCCACATA [CACACA_site8096],10.1 ± 0.37
9,CAAGCACACGGACACACACACACACGCGCACGCACA [CACACA_site6307],10.3 ± 0.28
10,AACACATACAGACACACACACAAAAAAAAAAAAAAA [CACACA_site6322],9.58 ± 0.78
11,GTGGTTGTAATGGTGGTGCATATTGTATATTATGTT,9.515 ± 0.078
12,TTGGTCTTTTAAAAAAGTACAAAAAAAAAAAAAAAA [XGTACX_site1665],8.08 ± 0.55
13,ACAAACAAAGAAAGAACACACATACACAAGATACCT [CACACA_site7353],9.54 ± 0.26
14,AAAAAATTATATAATAATAGAACTATACATTTTATT [GTGCAC_negctrl_site645],8.44 ± 0.47
15,TATATATATATTTATACACACACATATATTTATATA [CACACA_site8054],9.13 ± 0.29
16,AAAAAAAACAGACACACACACAAATATATAAAAATA [CACACA_site1172],9.94 ± 0.35
17,AAAAAAAAAAAAAACACACACACACCCAAATATATA [CACACA_site1169],10.2 ± 0.44
18,TATCATAAAATATGTAGTACGTATATATATAAAAAT [XGTACX_site5455],8.97 ± 0.41
19,ATAAAGCCATACAATACACACATTTTACATGGCTGT [CACACA_site5756],9.26 ± 0.42
20,TTTTTATTTATTAATACACACACACCCACCCACAAA [CACACA_site7965],9.805 ± 0.064
21,ATTATTTTTTTTGAAGTGCAATATTATTTTTAATCA,8.46 ± 0.45
22,AAGGATCACCCACAAACACACATATATATATATATA [CACACA_site559],10.2 ± 0.28

# From the supplement of paper PMC11417369
